# A selection follows. No count for the full screen is at hand.
# B1: il2ra_site1_1z92_sap_8_mot_a31c9f16200a66e5ad31ddff700483a3_0001_1_000000069_0001_19_32_H_._HHH_b1_08052_0001_0000300018_0000001_0_0001_af2pred_0001_af2pred (protein)
# chain: SSSSEESLRRLAERLVEDAAKLADLSEEQKEELEELAEELIKRGVDPHEIAKELERLADELSSSS
# B2: il2ra_site2_3nfp_normal_mot_HHH_b2_00429_000000100_0001_21_37_H_._HHH_b2_03374_0001_0000300044_0000001_0_af2pred_0001_1_af2pred_swapped (protein)
# chain: SSSSNHEEFALRAALISLKLAVEAGNEELVRRLYEDAERAAKNANDPEVLEELERVFEEFHSSSS
# B3: il2ra_site2_2erj_sap_17_mot_HHH_b2_05720_000000165_0001_1_18_H_._HHH_b2_07625_af2_0001_0000700024_0000001_0_0001 (protein)
# chain: SSSSSDEEEREAERITEEIEERIDDPEERLREFFRVAVELLREGDPRTAHILLRLAQEGSSSSSS
# B4: il2ra_site2_2erj_sap_24_mot_4428453eb85d3cbdb794fa6b82d21c19_0001_000000044_0001_14_30_H_._HHH_b2_00328_0001_0000300019_0000001_0_0001 (protein)
# chain: SSSSDELHRLYELANEILHALSRGDEELVEELLEELEKLAEEADSRVAKENVEALRKHLDSSSSS
# B5: il2ra_site1_2b5i_normal_mot_f5ff40796168375b462bec8614a1db4a_0001_1_000000138_0001_53_65_H_._HHH_b1_04161_0001_0000400021_0000001_0_af2pred_dldesign_0_af2pred (protein)
# chain: SSSSSLRELVEEIIAEVKRLVAEGKLEEARKLAILALRLARKAEDPELVARVEALLETLESSSSS
# B6: il2ra_site2_3nfp_normal_mot_HHH_b2_06150_000000217_0001_39_53_H_._HHH_b2_05434_af2_0001_0000100005_0000001_0 (protein)
# chain: SSSSDEEEVEKLLKKAEELRERGNPEEARKLLREATQIAYERRDSELFFLVAEVLFEVLLSSSSS
# B7: il2ra_site1_1z92_normal_mot_HHH_b2_00827_000000099_0001_20_37_H_._HHH_eva_0327_af2_0001_0000100007_0000001_0 (protein)
# chain: SSEEELEELVEKIREVAEEKGDERLRRALERARFVLRELELGANSERAREIAEEAIKALYKTVVS
# B8: il2ra_site1_3nfp_normal_mot_HHH_b1_04049_af2_000000244_0001_42_55_H_._HHH_b1_01786_0001_0000400012_0000001_0_af2pred_0001_af2pred (protein)
# chain: SSSSDDKKRIQKLLREIMRLSKEGDEEEAEKLLEEVEELAREAGDPVAELLVELLKKILNSSSSS
# B9: il2ra_site1_1z92_normal_mot_1581cc1c700002558836ca695aafbf97_0001_1_af2_000000099_0001_17_32_H_._HHH_b2_05050_0001_0000200017_0000001_0_af2pred_0001_af2pred (protein)
# chain: SSSSDEEVERLVEELVEEFNLSEEEEKELRRIARSAEELGADPELVKKALEHFVEFLKRKGSSSS
# B10: il2ra_site1_1z92_normal_mot_HHH_b1_04604_af2_000000029_0001_42_56_H_._HHH_b2_03915_0001_0000100005_0000001_0_af2pred_0001_af2pred (protein)
# chain: SSSSDAELAAEADELLAEGNPEKVEEVLEEIRRAAEERDSRRLKEILENLEEELRELEEESSSSS
# Molecular target: il2ra, P01589
# Sequence (P01589 whole entry): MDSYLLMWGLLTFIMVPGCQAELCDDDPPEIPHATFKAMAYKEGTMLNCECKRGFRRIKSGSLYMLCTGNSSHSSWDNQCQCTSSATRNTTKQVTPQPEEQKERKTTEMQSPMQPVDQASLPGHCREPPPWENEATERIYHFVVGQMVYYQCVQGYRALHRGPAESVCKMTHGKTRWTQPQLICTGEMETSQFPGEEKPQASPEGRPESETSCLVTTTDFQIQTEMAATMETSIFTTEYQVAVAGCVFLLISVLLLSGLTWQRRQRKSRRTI
# Experiment: yeast display titration
row,Binder,apparent Kd
1,B1,no binding seen (inactive)
2,B2,no binding seen (inactive)
3,B3,no binding seen (inactive)
4,B4,no binding seen (inactive)
5,B5,no binding seen (inactive)
6,B6,no binding seen (inactive)
7,B7,no binding seen (inactive)
8,B8,no binding seen (inactive)
9,B9,no binding seen (inactive)
10,B10,no binding seen (inactive)

# — paper PMC10163288
